Out of some 360,000 compounds screened, about 1,600 (0.44%) were called active.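 The calls were made as follows: active = inhibition above the screen-wide average plus 3 SD (cut at about 13% in these data); inactive = the rest.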 The sample as a whole holds a higher share of actives than the screen did.
target: Galanin receptor type 3 (Homo sapiens) (UniProt O60755); assay: blockers of human galanin receptor 3 – cell-based, fluorescence readout, primary screen (AID 651719); conditions: HEK293 GalR3-CNG cAMP membrane potential fluorescence; at 3 µM; hits give high values; galR3 body fused to GalR1 C-terminus;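 also: forskolin and galanin both at EC90 stimulate the cells; cAMP rise reported by CNG channel membrane potential dye signal; 0% = forskolin plus galanin with DMSO and 100% = forskolin alone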
Sequence (O60755 1-299 limits assumed): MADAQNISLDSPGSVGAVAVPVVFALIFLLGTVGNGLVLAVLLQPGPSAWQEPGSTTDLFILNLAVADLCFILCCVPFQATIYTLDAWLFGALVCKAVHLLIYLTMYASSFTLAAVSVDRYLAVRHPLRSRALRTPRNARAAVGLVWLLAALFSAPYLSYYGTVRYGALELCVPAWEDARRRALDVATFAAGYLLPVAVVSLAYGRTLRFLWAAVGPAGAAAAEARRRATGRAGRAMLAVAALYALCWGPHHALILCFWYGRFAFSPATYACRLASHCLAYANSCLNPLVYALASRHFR

inhibition, active:
COc1ccc(-c2[nH]nc3c2C(c2ccncc2)C(C#N)=C(N)O3)cc1 (stereo not drawn) 16.3%
COc1cc2c(cc1OC)C(c1cccc([N+](=O)[O-])c1)=NCC2 13.9%
CCNC(=S)Nc1ccc(OC(F)(F)F)cc1 13.5%
Cn1cnc([N+](=O)[O-])c1Nc1ccccc1O 13.4%
COc1ccc(C2Nc3ccccc3C(=O)N2c2ccc(Cl)cc2)cc1Cn1cc([N+](=O)[O-])cn1 (stereo not drawn) 28.1%
Cc1c(C=O)c2ccccc2n1CC(=O)O 12.7%
NC(=O)c1ccc(NC(=O)COC(=O)C(Cc2ccccc2)NC(=O)c2ccccc2)cc1 (stereo not drawn) 15.4%
CC1(C)CC(N2CCN(C(c3ccccc3)c3ccccc3)CC2)=CC(=[N+]2CCCCC2)C1 39.8%
Nc1nc(NCC(=O)O)nc(N2CCCCCC2)c1[N+](=O)[O-] 15.1%
Cn1nccc1C(=O)NC1CCCc2c1cnn2-c1ccccc1F (stereo not drawn) 103%
CSc1nc(N(C)NC(=O)c2cccc(C)c2)c2ccccc2n1 17.1%
O=C(NC(Nc1nc2ccc([N+](=O)[O-])cc2s1)(C(F)(F)F)C(F)(F)F)c1ccccc1 20%
CCOc1cc(C(=O)N2CCc3cc(OC)c(OC)cc3C2)ccc1OC(F)F 31.5%
CCCOc1ccc(Cc2c(Cl)nc(SC)nc2NC)cc1 63.8%
Cc1cc(C)c(C#N)c(SCc2[nH]nc3c2C(c2ccccc2)C(C#N)=C(N)O3)n1 (stereo not drawn) 34.7%
COc1ccc(OC)c(NC(=O)CSc2nc(N)c(-c3ccccc3)c(=O)[nH]2)c1 29.8%

inhibition, inactive:
CN(CC(=O)Nc1ccc(OC(F)(F)F)cc1)C(=O)C1CCC1 -3.79%
CC1CCCN(c2cccc3c2S(=O)(=O)N(Cc2ccc(F)cc2)[C@@H](C)[C@H](c2ccccc2)O3)C1 (stereo partly drawn) -4.47%
CN(Cc1cnccn1)C(=O)c1cc(COc2cccc(C(F)(F)F)c2)on1 -2.96%
O=C(COC(=O)[C@H](Cc1ccccc1)NC(=O)c1cccs1)Nc1cc(F)ccc1F -2.8%
COc1ccc(CCNc2nc(C)cc(C)n2)cc1OC -8.92%
Cc1cc(NCCc2c[nH]c3ccccc23)ccc1Oc1cccnc1 -8.42%
COc1ccc(C2Nc3ccccc3C(=O)N2Cc2ccccc2)cc1Cn1nnc2ccccc21 (stereo not drawn) -2.99%
O=C(NCc1ccccc1)[C@H]1CCCN1C(=O)[C@H]1CCCN1C(=O)N1CCOCC1 -7.58%
CCCNC(=O)C1(C)CCN1C(=O)Cc1ccc(-c2ccccc2)cc1 (stereo not drawn) -4.21%
COc1ccc(CC(=O)Nc2ccccc2NC(=O)c2ccco2)cc1OC -2.83%
COC(=O)C(C(=O)OC)c1ccccc1NS(=O)(=O)c1cccc2ccccc12 -6.36%
COc1ccccc1Cc1c(-c2ccc(F)cc2)nc2ccc(C)cn12 -8.12%
C[C@@H]1CN([C@H](C)CO)C(=O)CCCn2cc(nn2)CO[C@H]1CN(C)C(=O)Nc1ccc(N2CCCCC2)cc1 -3.62%
Clc1cccc2c1C1CC2CCN1Cc1ccccc1 (stereo not drawn) -7.78%
Cc1ccc(N)cc1CN1CCN(c2ncc(Cc3ccccc3)cn2)CC1 3.95%
CCOC(=O)N1CCN(Cc2nc3cc(NC(C)=O)ccc3n2C)CC1 -9.27%
CC(C)OC(=O)CC(=O)CC(O)c1cccc([N+](=O)[O-])c1 (stereo not drawn) -6.46%
COC(=O)c1nc(NC(=O)c2ccc(C(C)(C)C)cc2)n[nH]1 -1.62%
COC(=O)C1=C(C)N(Cc2cccc(C(F)(F)F)c2)C(=NCc2cccc(C(F)(F)F)c2)NC1c1ccccc1C(F)(F)F (stereo not drawn) -1.24%
Cc1ccc(S(=O)(=O)NC(=O)c2cccc(C)c2)cc1 -0.66%
Cc1occc(=O)c1OCc1ccc(F)cc1 5.85%
CC(C)C[C@H](NC(=O)CC1CCCC1)C(=O)N1CCC[C@H]1C(=O)NCc1ccccc1 1.69%
COc1cc2c(cc1OC)CN(C(=O)c1ccc(S(=O)(=O)N3CCCCCC3)cc1)CC2 1.33%
Brc1ccc(OCCn2ccnc2)cc1 0.74%
COc1cccc(CNC(=O)[C@H]2CCCN2C(=O)[C@H]2CCCN2C(=O)c2cc(F)cc(F)c2)c1 -4.4%
C[C@@H]1ON(C)[C@H]2C[C@H]3c4cc(N5CCOCC5)ccc4CCN3C[C@@H]12 -4.65%
O=C(NCc1ccccc1)[C@@H]1CCCN1C(=O)[C@H]1CCCN1C(=O)c1cccc(Cl)c1 -6.19%
CCN1C(=O)N[C@@H]2C[C@H](C(=O)N3CCCC3)[C@H](C)[C@H](c3ccccc3)C[C@@H]21 -5.5%
CSc1ccc(-c2c(C#N)c(N)nc3c2c(C)nn3-c2ccccc2)cc1 -3%
COCCNc1nc(N)c([N+](=O)[O-])c(N2CCCCCC2)n1 -10.6%
CCOC(=O)CN1C(=O)C(=O)c2cc(C)ccc21 -3.3%
COC(=O)[C@]12C[C@H](CC(=O)NCc3ccc(OC)c(OC)c3)C(=O)N(Cc3ccccc3)C1=C[C@H](C(C)C)O[C@@H]2C1CC1 3.98%
COc1ccc(CN2CCCC(C(=O)c3ccc(Cl)cc3)C2)cc1Cn1cncn1 (stereo not drawn) -0.72%
O=C(NS(=O)(=O)c1cccs1)[C@H]1O[C@@H](n2ccc(=O)[nH]c2=O)[C@H](O)[C@@H]1O -5.05%
COc1ccc(-c2cc(C(=O)N(C)Cc3ccc(OC)c(OC)c3OC)c3ccccc3n2)cc1OC 2.03%
CCOC(=O)c1c(NC(=O)CSc2nnc(Cc3csc(N)n3)n2C)sc(C)c1C -6.84%
Nc1ncnc2c1ncn2[C@@H]1O[C@H](C(=O)NCC(F)(F)F)[C@@H](O)[C@H]1O -9.69%
O=C(C1CCCN(S(=O)(=O)c2ccccc2)C1)N1CCN(c2ccc(F)cc2)CC1 (stereo not drawn) -0.67%
COC(=O)c1cc2c(c3c4ccccc4n(S(=O)(=O)c4cccc(C)c4)c13)C(=O)N(Cc1ccccc1)C2 -7.5%
CN(C)S(=O)(=O)c1ccc(C(=O)NCC(C)(C)N2CCOCC2)cc1 -0.16%
O=C(NCc1ccncc1)C(=O)NCc1ccco1 -2.62%
CC(C)CNc1cccc2c1S(=O)(=O)N[C@H](CC(C)C)CO2 -4.83%
COc1cc2c(cc1OC)C(Cc1cc(OC)c(OC)cc1[N+](=O)[O-])=NCC2 -6.44%
CC1CCN(C(=O)c2ncn3c2C(=O)N[C@@H](C)C3)CC1 -3.89%
C=CCN=C1NC(c2cccc(C(F)(F)F)c2)C(C(=O)OC)=C(C)N1C (stereo not drawn) -7.24%
CC1(C)OC(=O)C2=C(CC(CCc3ccccc3)OC2c2ccc(Cl)cc2)O1 (stereo not drawn) -5.79%
O=C(Nc1ccccc1Cl)c1ccccc1S(=O)(=O)c1ccccc1[N+](=O)[O-] 0.75%
CC[C@H](C)[C@H]1CNC(=O)C(=O)N1CC1CCN(CCc2ccc(OC)c(OC)c2)CC1 1.44%
Nc1nc2c(ncn2[C@@H]2O[C@H](C(=O)N[C@H](Cc3ccccc3)C(=O)NCC3CCCCC3)[C@@H](O)[C@H]2O)c(=O)[nH]1 -7.48%
COC(=O)c1ccc(CN2C(=O)[C@]3(OCCC=C[C@H]3C)c3c(Br)cccc32)cc1 -6.8%
CCCOc1ccc(Cn2c(O)cc(=O)[nH]c2=O)cc1 4.51%
COc1ccccc1C(=O)N1O[C@]23C=C[C@]14C[C@@H](O)CC[C@]4(C)C2CC[C@]1(C)[C@@H]([C@H](C)/C=C/[C@H](C)C(C)C)CC[C@H]13 (stereo partly drawn) -7.73%
CC(=O)c1ccc(S(=O)(=O)NCC2CCN(C(=O)C(=O)c3cccs3)CC2)cc1 -4.03%
COC(=O)[C@]12C[C@H](CC(=O)NCc3ccc(C)o3)C(=O)N(CCC3=CCCCC3)C1=C[C@H](C(C)(C)C)O[C@@H]2C -7.34%
CCCCOCC1CN(CCCC)S(=O)(=O)c2c(Oc3ccc(F)cc3)cccc2O1 (stereo not drawn) 2.7%
Nc1[nH]c(C(=O)c2ccc(Br)cc2)c(-c2ccc3c(c2)OCO3)c1C(=O)NCCc1c[nH]c2ccccc12 -6.84%
COc1ccc(C(=O)NC2CC(C)(C)Cc3c2cnn3-c2ccccc2C)o1 (stereo not drawn) -3.9%
O=C(Cc1ncc(C(F)(F)F)cc1Cl)Nc1cccc(Br)c1 2.24%
O=C(NCCSCc1ccccc1)c1ccc(Cl)c(S(=O)(=O)N2CCOCC2)c1 -7.04%
CC(=O)C1=C(C)N(Cc2ccc(Cl)cc2)C(=S)NC1c1ccc(F)cc1 (stereo not drawn) -2.41%
CC(C)CNc1cccc2c1S(=O)(=O)N[C@H](C)CO2 -4.46%
O=C(CC(c1ccccc1)c1ccccc1)NCC(O)c1ccc([N+](=O)[O-])cc1 (stereo not drawn) -3.68%
